Screening data as filed in PubChem BioAssay.
This excerpt belongs to a sample that is enriched for hits.
RMI FANCM FP = inhibitors of human RMI core complex binding to FANCM MM2; Fluorescence polarization, RMI core complex with F-MM2 peptide; active compounds read low; FP signal (polarization) at 33 µM; actives 0.58% (n = 70,000); in the data active means FP signal below about 40
* marks the source's active call; other numbers are inactive results; ! = not active in a repeat.

SMILES	RMI FANCM FP
CC(=O)Nc1cccc(NC(=O)Cn2cnc3c(cnn3C3CCS(=O)(=O)C3)c2=O)c1 (stereo not drawn)	61
O=C(CCCn1nc(-c2ccccc2)ccc1=O)Nc1nc2ccccc2s1	72
CS(=O)(=O)c1ccc(Nc2nc(C(=O)Nc3ccc(F)cc3)cs2)cc1	63
Cc1cc(Sc2nnc(N=CN(C)C)s2)c2ccccc2n1	56
Cc1nnc(NC(=O)CCN2C(=O)c3ccccc3S2(=O)=O)s1	53
CCCCC(=O)Nc1sc2c(c1C(N)=O)CCN(C(C)=O)C2	69
Oc1c(Cl)cc(Cl)cc1C=Nc1ccc2c(c1)COCO2	37*
N#CC(C#N)=CN1CCC(C(c2ccccc2)c2ccccc2)CC1	61
O=C1c2cc(Cl)c(Cl)cc2C(=O)N1c1ccc(Oc2ccccc2)cc1	64
CCOC(=O)Cc1nn(Cc2nc(-c3cc(C(C)(C)C)c(O)c(C(C)(C)C)c3)cs2)c(=O)c2ccccc12	80
O=C(CC1CCCCN1S(=O)(=O)c1cccs1)Nc1ccccc1Cl (stereo not drawn)	68
N#Cc1c(N=Cc2cc(Br)cc(Br)c2O)sc2c1CCCC2	53
O=C1CC(c2ccccc2)CC(=O)N1c1ccccc1	56
CCOc1ccc(-c2csc(N/N=C\c3ccc(OC)c(OC)c3)n2)cc1	16*
Cc1cc(O)c2c(CN3CCN(Cc4ccc5c(c4)OCO5)CC3)cc(=O)oc2c1	53
CCc1ccc(S(=O)(=O)N2CCn3cccc3C2c2ccc(OC)c(OC)c2)s1 (stereo not drawn)	69
CSc1cccc(NC(=O)C(=O)Nc2ccc3c(c2)OCO3)c1	102
NC(=O)C1CCN(C(c2ccccc2Cl)c2sc3nc(-c4ccco4)nn3c2O)CC1 (stereo not drawn)	54
Cc1c2c(n3c(nc4ccccc43)c1C#N)SCC2	24*
N=C(N)c1ccc(N)cc1	55
CCOC(=O)C1=C(N)CC(C(=O)OCC)=C(N)C1	16*
CSc1cccc(C(=O)Nc2nnc(-c3cc(C)ccc3C)o2)c1	52
O=S(=O)(NCC1CCCO1)c1cccc2cccnc12 (stereo not drawn)	61
CS(=O)(=O)c1ccc(CC(=O)Nc2sc3c(c2C(N)=O)CCCC3)cc1	62
C[C@H](CCC(=O)O)[C@H]1CC[C@H]2[C@@H]3[C@H](O)C[C@@H]4C[C@H](O)CC[C@]4(C)[C@H]3CC[C@]12C	42
SMILES	RMI FANCM FP
Oc1c(Cl)cc(Cl)cc1/C=N\NC(=S)Nc1cc(C(F)(F)F)cc(C(F)(F)F)c1	79
Fc1ccc(-c2nc(=S)c3c([nH]2)Oc2ccc(Br)cc2C3)cc1	26*
Cc1ccc(-n2c(=S)sc3c(=O)n(C)c(SCC(=O)NC4CCCCC4)nc32)cc1	65
CCCN1CCCc2cc(CCNS(=O)(=O)c3ccc(CC)cc3)ccc21	150
O=C(CSc1nccn2nc(-c3ccccc3)cc12)Nc1ccccc1	110
C[C@H](CCC(=O)O)[C@H]1CCC2C3C(CC[C@@]21C)[C@@]1(C)CC[C@@H](O)C[C@H]1C[C@@H]3O (stereo partly drawn)	63
COc1ccc(-c2nc(SC(CC(=O)NCCc3ccccc3)c3cccs3)n[nH]2)cc1 (stereo not drawn)	53
CC(=O)c1ccc(C(=O)N2CCNC(=O)C2C)cc1 (stereo not drawn)	69
Cc1cc2cc(CNC(=O)c3ccccc3F)ccc2n1C	58
N#CC(C#N)=Cc1ccc(Oc2ccccc2)nc1	59
CCN1CCC[C@H]1CNC(=O)c1cc(S(N)(=O)=O)ccc1OC	22*!
Cc1cc(NC(=O)CC(C)(C)C)ccc1N1CCCCC1=O	53
Nc1ccc(O)c(C(=O)O)c1	55
CCOC(=O)c1c(NC(=O)CSc2nc(-c3ccccc3)cs2)sc2c1CCC2	76
c1cn2c(n1)NCC2	-22*
Cc1c(C)c(C)c(CO/N=C(/c2ccccc2)c2ccc(Cl)cc2)c(C)c1C	56
O=C(COc1ccc(Cl)cc1)NCCc1ccc(N2CCCC2)cc1	73
O=C1NN=CC1CCCN=Cc1cc(Cl)cc(Cl)c1O (stereo not drawn)	24*
COC(=O)c1ccc2nc(NC(=O)c3ccc(N(C)C)cc3)sc2c1	-15*
CN1CCN(n2c3c(c(SCC(=O)NC4CCCC4)nc2=O)CCC3)CC1	51
Cc1ccc(C)c(Cn2cnc3c(-c4cccc(Cl)c4)csc3c2=O)c1	66
Cc1nc(Oc2ccccc2)cc(N2CCN(C(=O)Nc3ccccc3Cl)CC2)n1	56
CCN(CC)c1ccc(C=Nc2sc3c(c2C#N)CCCC3)c(O)c1	18*
COc1ccc2nc(-c3cccc(NC(=O)c4cccc(C)c4)c3)cn2n1	71
CCOCC(=O)Nc1cc(-c2ccco2)nn1-c1nc(C)c(C)c(=O)[nH]1	65
SMILES	RMI FANCM FP
CCOC(=O)N1CCN(C(=O)CSc2nc(=O)n3ccc(C)cc3n2)CC1	29*
O=C(c1cccnc1Oc1ccccc1)N1CCN(C2c3ccccc3-c3ccccc32)CC1	57
CCN1CCCc2cc(CCNC(=O)c3ccc(OC)c(OC)c3)ccc21	61
CC(C)N1CCc2c(sc(NC(=O)c3ccn(C)n3)c2C(N)=O)C1	74
Cc1c(CN2CCN(c3ccc(C(F)(F)F)cn3)CC2)sc2ccccc12	54
CCOC(=O)N1CCN(/C=C(\C#N)C(=O)NCc2ccc(OC)cc2)CC1	65
Cc1ccc(C)c(NC(=O)c2cccc(S(C)(=O)=O)c2)c1	52
COc1cc2nc(NC(C)=O)sc(=O)c2cc1OC	59
O=C(CCc1ccccc1)N/N=C\c1ccccc1	56
Cc1ccc(/C=c2\sc3nc(=O)c(C)nn3c2=O)o1	70
CN1C(=O)c2cccc(NC(=O)c3cccc(Cl)c3)c2C1=O	73
O=C(Nc1nc2c(s1)Cc1ccccc1-2)c1ccc2ncsc2c1	74
CCNc1cc(C)nc(N2CCN(C(=O)CCc3ccccc3)CC2)n1	58
Cn1nc(C(=O)Nc2ccc(Cl)c(Cl)c2)ccc1=O	63
COc1ccccc1/C=C/C=N\NC(=O)c1cc(-c2ccccc2Cl)n[nH]1	63
CCOC(=O)COc1ccc(-c2cc(-c3ccccc3)c3cc(Cl)ccc3n2)cc1	64
O=S(=O)(O)c1nc2ccccc2o1	61
COc1cc(C(=O)Nc2ccccc2N2CCCCC2)cc(OC)c1OC	58
CC(=O)C1=CN(c2ccccc2)C=C(C(C)=O)C1c1ccccc1	19*
O=C(Nc1ccc(N2CCCCC2=O)cc1)c1cc(Br)ccc1Cl	54
Cc1cc(Nc2ccc(N(C)C)cc2)c2ccc(C(F)(F)F)cc2n1	19*
CN(C)c1ccc(C(=S)N2CCN(C(=S)c3cccc([N+](=O)[O-])c3)CC2)cc1	59
COCCn1c(=NC(=O)C2CCCCC2)sc2cc(S(C)(=O)=O)ccc21	59
CCc1nnc2ccc(OCCNC(=O)COc3ccc4c(c3)OCO4)nn12	71
Oc1c(Cl)cc(Cl)cc1C=Nc1cccc2cccnc12	27*
CCC(=O)Nc1nc2cc3c(cc2s1)OCCO3	73
